Tested on: LXRb:RXRa (NR concentration 270 nM, RXRa partner concentration 90 nM)
Experiment: PBM binding z-score (relative to random genomic background probes); higher = stronger binding; sequences stand for … in GC…GCGATTGACAGCGTAGAATGAAGG
Method: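 Protein-binding microarray (Agilent 4x180K custom design, double-stranded 60-nt probes: 5' GC cap, 34-nt variable region, 24-nt constant primer region; full probe sequence given). Purified or IVT nuclear receptor:RXRα heterodimers (3:1 NR:RXRα, mostly 270:90 nM) or homodimers were incubated for 1 h in PBS with 2% milk and no ligand, then detected with Alexa488 antibodies. Fluorescence from o1-orientation probes (~5 replicates averaged) was converted to z-scores against 500 random hg19 background probes. Variable regions are seed direct-repeat (DR0–DR5) sites, all their single-nucleotide variants and half-site ablations.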

Row | Sequence | PBM binding z-score
1 | TAGCCTAGTTCATTCAGGGGCCAGTATAGAAAGC | 0.643
2 | CGAACGAGGTCACCAGGACAGTGAAGAGGTTGGA | 4.94
3 | GCATATAGGTAATACAAGGTCAAAGTCCGATTGT | 5.63
4 | CCTACTGGGCCAAAAAGGTCATTGATGCCGATAA | 3.74
5 | GCTGCTAGGTCAACTGATGGTCACCTAAAGCTCG | 2.31
6 | ATTTGTAGGTTACATCCGGGTCATTCAGGCTATG | 3.54
7 | GATACAGGGTCGGCTAGAGGCCAGAGTATGGAAA | 0.129
8 | GGAACGAGGTCAAAGTTGATAGCATCTGTCGACG | 5.45
9 | TAGCCTAGTTCATGCGGGCCAGTATAGTGTCGGC | -0.398
10 | TCTCGGAGGACACCAAAGGTCAGAGCTCGACATC | 3.46
11 | TAGCCTAGGTCATTCAGGGGCCACTATAGAAAGC | 3.38
12 | CGAACTAGGTCATCCAGGACCGTGAATACATTGA | 1.72
13 | CAAACTAGTTCAAGAGGTCAAAGTCCGCTTCCCG | 5.37
14 | CCAACTGGGCCAAAAAGGTCATTGATGCCGATAA | 4.36
15 | CAAACTAGGTCACGAGAGGTCAAAGTCGAATGAC | 7.33
16 | CCTACTGGGCCTAAGGTCATTGATTCCAATGCTC | 3.36
17 | ATCGAAAGGTCGACCAGGTGAGTATACACCGTTT | 3.1
18 | ATATGTAGGTTAGCTGAGGTCATTCAGACTAGGC | 4.72
19 | CGTCAAAGATCAAGGTAACGTAACAGAAAGCAGC | 0.0744
20 | CCGAGTTGGTCAAGGTCACACACGCTATAGGTAC | 3.66
21 | CCTACTGGACCAAGGTCATTGATCAGTCAAAGCA | 3.46
22 | CCTGCGAGGTCATGGTCAGCTAATCTACAGTATG | 4.6
23 | CCTTACGGGTCACGAGGTCATAGCACGACGAGCG | 5.05
24 | TAGCCTAGGTCATACAGGGGCCAGTATAGAAAGC | 2.48

Reference: the supplement of paper PMC6555819
